D2 PAM-1: positively modulates the human D2 dopamine receptor allosterically | P14416 | HEK293 T-REx D2, calcium flux, EC20 dopamine potentiation | 340,000 tested, 0.34% active | potentiation, % at 10 µM;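 active = potentiation over 3 SD above the plate norm, cut at about 30% in these data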
Target sequence (P14416 whole entry, looked up): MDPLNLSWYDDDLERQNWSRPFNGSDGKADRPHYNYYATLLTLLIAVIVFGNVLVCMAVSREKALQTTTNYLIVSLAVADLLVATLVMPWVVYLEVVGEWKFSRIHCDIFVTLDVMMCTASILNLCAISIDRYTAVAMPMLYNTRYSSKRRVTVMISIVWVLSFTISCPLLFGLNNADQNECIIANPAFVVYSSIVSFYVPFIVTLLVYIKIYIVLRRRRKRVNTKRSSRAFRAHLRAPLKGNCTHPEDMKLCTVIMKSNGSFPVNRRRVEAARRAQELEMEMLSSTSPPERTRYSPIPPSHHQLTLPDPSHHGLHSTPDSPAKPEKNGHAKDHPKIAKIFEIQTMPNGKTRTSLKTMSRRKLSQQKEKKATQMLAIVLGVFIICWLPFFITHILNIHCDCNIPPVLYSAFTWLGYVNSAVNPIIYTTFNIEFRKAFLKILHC
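Potentiation of an EC20 dopamine calcium response is measured in a force-coupled, tetracycline-inducible Hek293 Trex D2 line. Compound-only kinetic reads over 180 s flag agonists before dopamine addition.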
D2 ag-1: agonists of human D2 dopamine receptor; HEK293 T-REx D2 cells, calcium flux agonist mode; P14416; 340,000 tested, 0.53% active; activation, % at 2 µM;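 active = activation over 3 SD above normal in the single-dose calcium agonist read, cut at about 30% in these data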
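Tetracycline-induced HEK293 T-REx cells with force-coupled D2 receptor, plated overnight at 30 C, loaded with no-wash calcium dye. After a 10 s baseline, compound was pin-added and calcium flux read kinetically for 180 s; calcium rises flagged agonists.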
D2 ag-2: activates the human D2 dopamine receptor | 360,000 tested, 0.084% active | activation, % (test concentration not listed) | P14416 | AID 624465 | DiscoveRx PathHunter D2 beta-arrestin, luminescence, 90 min; 100% = 57 uM dopamine signal; in the data active = activation above about 40%; inconclusive = between about 15% and that limit
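Agonist mode: compounds alone added to overnight-plated D2 PathHunter cells for 90 min at 37 C, with 57 uM final dopamine (EC100) defining full response. Beta-arrestin recruitment detected by chemiluminescent reagent, read after 1 h at ambient temperature.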
D2 PAM-2: potentiates the human D2 dopamine receptor allosterically; DiscoveRx D2 beta-arrestin cells, luminescence, 90 min; 100% = 57 uM dopamine signal; potentiation, % (concentration not given with the values); 360,000 tested, 0.23% active; AID 624464; in the data active = potentiation above about 50%; inconclusive = mostly about 30% to 49%
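PathHunter beta-arrestin assay in DiscoveRx D2 cells. Compounds were added with an EC20 of dopamine (50 nM final) for 90 min at 37 deg C. Luminescence was read 1 h after detection reagent, with 57 uM dopamine as the EC100 control.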
D2 antagonist: antagonizes the human D2 dopamine receptor; P14416; HEK293 TREx D2 cells, calcium flux, dopamine EC80; inhibition, % at 10 µM; 340,000 tested, 2% active; in the data active = inhibition above about 30%; inactive = below that, where a call was filed
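Measurement of antagonist activity uses fluorescent calcium dye in inducible HEK293 T-REx D2 cells: 10 s baseline, compound addition with 180 s read, EC80 dopamine addition with a further 180 s read.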
Each line names hits and unclear results; the compound was inactive in the other large screens. This is a sample that favours compounds with a hit; in the whole collection about 2.4% have one here.

CC(C)c1ccccc1NC(=O)CNCCOc1ccccc1F	D2 ag-1 31, D2 antagonist 46
CCN(CC)CCOC(=O)c1ccc(NC(=O)Cn2ncc3c2-c2cc(C)ccc2OC3)cc1	none (no result: D2 PAM-1, D2 ag-2, D2 PAM-2, D2 antagonist)
Cc1nn(C(=O)Cn2ccc([N+](=O)[O-])n2)c(C)c1Br	D2 PAM-1 31
CCC(C)Sc1oc(-c2ccco2)nc1S(=O)(=O)c1ccc(Cl)cc1 (stereo not given)	none (no result: D2 ag-2, D2 PAM-2, D2 antagonist)
CC(C)(C)C(=O)COC(=O)c1c2c(nc3ccccc13)CCC2	D2 PAM-1 39
CCOc1ccc(C2c3[nH]c4ccccc4c3CCN2C(=O)Cc2cccc(OCC)c2OCC)cc1 (stereo not given)	none (no result: D2 ag-2, D2 PAM-2, D2 antagonist)
CCOc1cccc(N2CCN(CCNC(=O)Nc3ccc(C)cc3)CC2)c1C	D2 antagonist 43.9
CCC(=O)Nc1nc2c(OC)ccc(OC)c2s1	none
CC(=O)Nc1ccccc1-c1nc2ccccc2n(Cc2cccc(Br)c2)c1=O	none (no result: D2 ag-1, D2 ag-2, D2 PAM-2, D2 antagonist)
CCc1ccccc1NC(=O)Cn1c(=O)n(CC(=O)NCCc2ccccc2)c(=O)c2ccccc21	none (no result: D2 ag-2, D2 PAM-2, D2 antagonist)
Cc1ccc(S(=O)(=O)N2[C@@H](c3ccc(Cl)cc3)C(C(=O)O)=CC[C@H]2c2ccc(C(C)C)cc2)cc1	D2 antagonist 38.9
CN1CCc2c(n(CC(O)CN(CCO)CCO)c3ccccc23)C1=O (stereo not given)	none
CC1CCN(C(=O)CN2CC(C)Sc3ccccc32)CC1 (stereo not given)	none (no result: D2 ag-2, D2 PAM-2, D2 antagonist)
Cc1ccc(CNc2nc3ccccc3n3nnnc23)cc1	D2 PAM-2 52
CCNc1nc(NCC)nc(N/N=C/c2ccc(O)c(O)c2)n1	D2 antagonist 43.6
Oc1c(Cl)cc(Cl)c2c1NCCC2	D2 ag-2 inconclusive, D2 antagonist 39
CCOC(=O)N1CCN(S(=O)(=O)CCNC(=O)c2ccc(OC)cc2)CC1	D2 antagonist 34.1
Cc1c(Cl)cccc1NC(=O)c1cc(-c2cccc(Cl)c2)on1	none (no result: D2 ag-1, D2 ag-2, D2 PAM-2, D2 antagonist)
COc1cccc(OC)c1C(=O)OCC(=O)NC1CCCCCC1	D2 antagonist 82
Nc1c(C(=O)CSc2n[nH]c(-c3ccccc3Br)n2)c(=O)[nH]c(=O)n1C1CC1	none
CCOc1ccc(CCNC(=O)c2cc3c(-c4ccccc4F)nn(C)c3s2)cc1OCC	none (no result: D2 ag-2, D2 PAM-2, D2 antagonist)
O=C(c1ccco1)N1CCN(C(=S)Nc2ccc(F)cc2)CC1	none
CCOc1ccc(C2N3CC4(C(C)C)CN2CC(C(C)C)(C3)C4=O)cc1OC (stereo not given)	none (no result: D2 PAM-1, D2 ag-2, D2 PAM-2, D2 antagonist)
C=CCN1C=CC(=CC=C(C#N)C#N)C=C1	D2 ag-1 53.2
Clc1ccc(-c2ccc(CNCC3CCCO3)o2)cc1 (stereo not given)	D2 antagonist 35
Cc1ccccc1NC(=O)c1ccccc1NC(=O)c1ccco1	none
CN(Cc1nccs1)C(=O)C1CCC(=O)N(CCc2ccc(Cl)cc2)C1 (stereo not given)	D2 antagonist 33
CCCC(=O)Nc1cccc(OCc2cc(=O)n3cccc(C)c3n2)c1	none (no result: D2 ag-2, D2 PAM-2, D2 antagonist)
Cc1cc(C)c(/C=C(\C#N)C(N)=S)c(C)c1	D2 antagonist 84.0
CCCN1C(=O)/C(=C/c2c(N3CCNC(=O)C3CC(=O)OC)nc3c(C)cccn3c2=O)SC1=S (stereo not given)	D2 ag-1 55.1, D2 antagonist 42.7 (no result: D2 ag-2, D2 PAM-2)
COC(=O)c1ccccc1NS(=O)(=O)c1ccc(NC(C)=O)cc1	none
CCn1cc(C(=O)OCc2ccc(F)cc2)c(=O)c2ccc(C)nc21	D2 PAM-1 35
COc1ccccc1C1=Nn2c(nc3sc(C(=O)Nc4ccccc4Cl)c(C)c3c2=O)SC1	none (no result: D2 ag-2, D2 PAM-2, D2 antagonist)
CCN(C1CCCCC1)S(=O)(=O)c1ccc(S(=O)(=O)N2CCN(CCC#N)CC2)cc1	D2 antagonist 38
COc1ccc(NC(=O)C2=C(C)Nc3nc(SCc4ccc(Cl)cc4)nn3C2c2cccc(OC)c2OC)cc1 (stereo not given)	none (no result: D2 ag-2, D2 PAM-2, D2 antagonist)
O=C(CCCN1C(=O)/C(=C\c2cccs2)SC1=S)Nc1ccc(C(=O)O)cc1	none (no result: D2 PAM-1, D2 ag-1, D2 antagonist)
COCCNC(=O)CSc1nc(-c2ccccc2)[nH]c1-c1ccc(OC)cc1	none (no result: D2 ag-1, D2 ag-2, D2 PAM-2, D2 antagonist)
Cc1nnc(N2CCN(c3ccccc3F)CC2)c2c1nnn2Cc1ccccc1	none (no result: D2 ag-1, D2 ag-2, D2 PAM-2, D2 antagonist)
Cc1ccc(NC(=O)CCc2nnc3ccc(N4CCC(C)CC4)nn23)nc1	D2 antagonist 32
Cc1ccc(C2=CC(=O)C[C@H](c3ccc(F)cc3)C2)cc1	none
COCCn1nnnc1SCC(=O)N1CCCCC1	D2 antagonist 34.2
COc1ccc(CN2CCN(Cc3cc4ccccc4o3)CC2CCO)c(F)c1 (stereo not given)	none
COc1ccc(-c2nc(NC(=O)c3[nH]c(C)c(C(C)=O)c3C)sc2C)cc1	D2 PAM-1 31
Cc1ccc(C)c(N2CCN(CCCNC(=O)Cn3c(-c4cccs4)cc4ccccc43)CC2)c1	none (no result: D2 ag-2, D2 PAM-2, D2 antagonist)
COc1cc(/C=C(/C#N)c2nc3ccccc3[nH]2)ccc1OCC(=O)Nc1ccccc1C(C)C	D2 antagonist 32
O=C(CCc1cn(Cc2ccccc2Cl)c2ccccc12)NC1CCCCC1	none (no result: D2 ag-2, D2 PAM-2, D2 antagonist)
CCOC(=O)N1CCN(Cc2cccs2)CC1	D2 ag-1 38.2, D2 ag-2 inconclusive
O=S(=O)(NCCc1nnc2ccc(SCc3cccnc3)nn12)c1ccccc1	D2 PAM-1 32
O=C(Cn1c(=O)nc(-c2ccccc2)c2ccccc21)Nc1ccc(Cl)c(C(F)(F)F)c1	none (no result: D2 ag-2, D2 PAM-2, D2 antagonist)
Cc1ccc(S(=O)(=O)N2CCOCC2)cc1C(=O)OC(C)C(=O)c1ccccc1 (stereo not given)	D2 antagonist 37
FC(F)(F)c1ccc(Oc2ccccc2Cl)nc1	none
Cc1ccc(-n2cccn2)c(CN2CCCC(C(=O)c3sccc3C)C2)c1 (stereo not given)	D2 antagonist 72.6
O=C1/C(=C/c2ccc(Cl)cc2)SC(=S)N1CCC(=O)N1CCCCC1CCO (stereo not given)	D2 antagonist 31
Cc1n[nH]c(=S)n1/N=C/c1ccc(OCc2ccc(Cl)cc2Cl)cc1	D2 antagonist 31
CCCCCOc1ccc(Cn2c(=O)oc3ccc(C)cc32)cc1OC	none (no result: D2 ag-2, D2 PAM-2, D2 antagonist)
COc1cc(C(=O)Nc2ccc(Cl)c([N+](=O)[O-])c2)cc(OC)c1OC	D2 antagonist 37
CCC1CCCCN1C(=O)COc1ccccc1NC(C)=O (stereo not given)	D2 PAM-1 32.2
O=C(Oc1ccccc1C(=S)N1CCOCC1)c1ccc([N+](=O)[O-])cc1[N+](=O)[O-]	D2 ag-2 inconclusive, D2 PAM-2 58

Assay outcomes: PubChem BioAssay, National Center for Advancing Translational Sciences (NCATS)
